Shown are actives, neighbours in structure and some others; about 4.7% of the full set was active somewhere.
Calb FLC = C. albicans growth inhibition with fluconazole, primary screen, CaCi-2 strain, Alamar Blue fluorescence | growth inhibition, % (test concentration not listed) | AID 1979, 2009 | C. albicans CaCi-2 (fluconazole-resistant clinical isolate) + fluconazole, 48 h | hit rate 0.57% among 300,000;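 active means growth inhibition above about 58% in most replicates, limit read from the data, passing the limit was not always enough; inconclusive means exactly half the replicates above a set limit; inactive means most replicates below a set limit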;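 further: all wells also contain fluconazole at 8 µg/ml as a sub-toxic cotreatment; 0% = median of DMSO wells and 100% = median of geldanamycin control wells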
tim10-1 inh = growth inhibitors of tim10-1 mutant yeast, primary screen, luminescence, uHTS; S. cerevisiae tim10-1 ts strain growth, BacTiter-Glo, 24 h; inhibition, % at 20 µM; hit rate 2.2% among 330,000;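 active means inhibition of at least 40%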;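 further: mutant grown at 25 °C; 0% = DMSO wells with yeast and 100% = wells holding no yeast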
PfHsp90 yeast 2 = growth inhibition of PfHsp90-expressing yeast, primary screen, antimalarial PfHsp90 inhibitor project, S. cerevisiae, BacTiter-Glo luminescence, single point, set 2; BacTiter-Glo ATP, 48 h; yeast lacking PDR1 and PDR3 efflux regulators; inhibition, % at 9.4 µM; hit rate 0.32% among 310,000;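 active means every replicate shows inhibition above about 80%, whatever the replicate mean, limit read from the data; inconclusive means mean inhibition reaches the set limit but some replicate falls short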;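 further: 0% = DMSO neutral controls and 100% = 20 µM radicicol positive controls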
SKKanGAS inh = S. pyogenes SKKanGAS growth inhibitors in kanamycin, primary screen, streptokinase expression inhibitor project, SKKanGAS strain, BacTiter-Glo luminescence. 6 h. inhibition, % at 7.5 µM. hit rate 1.3% among 300,000. AID 1662, 2009;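 active means mean replicate score, as percent of positive control median, at least 50; inconclusive means mean below 50 but one replicate at or above 50; inactive means mean and every replicate below 50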;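 further: strain carries kanamycin resistance gene driven by streptokinase promoter and grows in 40 µg/ml kanamycin; loss of luminescence reflects streptokinase promoter inhibition or plain growth inhibition; 0% = median of DMSO wells and 100% = positive control at its reference dose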
tim23-1 inh = growth inhibitors of tim23-1 mutant yeast, primary screen, luminescence, uHTS; inhibition, % at 20 µM; hit rate 1.3% among 330,000; S. cerevisiae tim23-1 growth, BacTiter-Glo luminescence, 24 h;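 active means growth inhibition of the mutant yeast at or above 50%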;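 further: temperature-sensitive mutant grown at 25 °C; plate controls were DMSO-treated mutant yeast for no effect and medium wells lacking yeast for full effect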
TIM10 inh = growth inhibitors of isogenic TIM10 control yeast, primary screen, counter-screen for tim10-1 yeast inhibitor project, luminescence, uHTS | hit rate 1.4% among 330,000 | inhibition, % at 10 µM | S. cerevisiae TIM10 strain growth, BacTiter-Glo luminescence, 24 h | AID 463195, 2010;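 active means inhibition of 40% or more at the single tested concentration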;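 further: wild-type TIM10 isogenic control strain grown at permissive 25 °C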
tim10-1 confirm = growth inhibitors of tim10-1 mutant yeast, confirmation, single concentration, luminescence, S. cerevisiae | shares compounds with tim10-1 inh | S. cerevisiae tim10-1 ts strain growth, BacTiter-Glo, 24 h | inhibition, % at 20 µM | hit rate 56% among 7,400 | AID 463213, 2010;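 active means inhibition of yeast growth at or above a set limit in either of two repeat tests at 20 µM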;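 further: tim10-1 mutant grown at permissive 25 °C to find synthetic lethal compounds; 0% = DMSO yeast wells and 100% = medium wells without yeast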
* = called active by the depositor; ? = inconclusive; · = no result given.

SMILES | Calb FLC | tim10-1 inh | PfHsp90 yeast 2 | SKKanGAS inh | tim23-1 inh | TIM10 inh | tim10-1 confirm
Oc1cccc2ccc(/C=C/c3cccs3)nc12 | 38 | 41* | -139 | 120* | 41 | 19 | 18
CC(C)COC(=O)N1C[C@H](O)C[C@H]1C(=O)Nc1ccc(Cl)cc1 | -18 | 6 | 5 | -2 | -4 | -11 | ·
O=C(Nc1cccnc1)c1cc2cc(Br)ccc2o1 | 16 | -14 | 8 | -6 | 9 | -14 | ·
COc1ccc(CNC(=O)c2nccnc2CO)cc1 | 0 | -5 | 22 | -7 | 6 | 6 | ·
CC(C)(C)OC(=O)C(C1NC(C(=O)O)C(C)(C)S1)N1C(=O)c2ccccc2C1=O (stereo not given) | · | · | 2 | · | · | · | ·
Cc1cccc(-c2cc3nc4c(c(N5CCCC(O)C5)n3n2)CCC4)c1 (stereo not given) | 24 | 47* | · | 8 | 39 | 16 | 15
CC(C)c1nc2ccccn2c1NC1CCCCC1 | -4 | 11 | 34 | -5 | 6 | 4 | ·
O=C(COc1coc(CN2CCN(c3cccc(Cl)c3)CC2)cc1=O)NC1CCCC1 | 1 | 0 | 16 | -9 | 5 | 6 | ·
COCCCNC1=C(Cl)C(=O)c2ccccc2C1=O | -1 | 30 | -1 | 0 | 41 | 27 | ·
COCCn1nnnc1C(CC(C)C)N1CCN(c2nc3ccccc3s2)CC1 (stereo not given) | 2 | 44* | 2 | -1 | 37 | 25 | 32*
O=C1S/C(=C/c2ccc(N3CCOCC3)o2)C(=O)N1Cc1ccc(F)cc1 | -4 | 42* | 26 | -1 | 25 | 24 | 50*
COc1ccc(NC(=O)c2ccc(Cl)c(S(=O)(=O)N3CCc4ccccc4C3)c2)cn1 | 21 | 47* | 17 | 17 | 15 | 20 | 19
COc1ccccc1/C=C/[C@@H]1C[C@H]2CN(Cc3cccc(Cl)c3)C(=O)[C@]23CCCN13 | 28 | 43* | -12 | -1 | 27 | 20 | 26
COc1cc(C(=O)Nc2ccc(Cl)c(C(F)(F)F)c2)cc(OC)c1OC | 14 | 43* | 45 | -1 | 44 | 36 | 53*
CC(C)C(NC(=O)c1ccc(C(C)(C)C)cc1)C(=O)N1CCC(C(N)=O)CC1 (stereo not given) | · | 6 | -3 | · | 9 | -3 | ·
Cc1nn2c3ccccc3nc2c2ccccc12 | -5 | 51* | -66 | 4 | 31 | 18 | 42*
O=C(OCc1nnc(-c2ccccc2)o1)c1ccco1 | -2 | 41* | -8 | 1 | -11 | 15 | 12
O=C(NCCc1cccnc1)c1cc(COc2ccc(F)cc2Cl)on1 | 14 | 45* | 12 | -15 | 29 | 3 | 18
COc1ccc(C(=O)Nc2ccccc2C(=O)Nc2ccccn2)cc1 | -18 | 43* | 24 | 3 | 45 | 17 | 24
COc1ccc2cc(/C=C3\SC(=S)NC3=O)c(N3CCOCC3)nc2c1 | 17 | 42* | -41 | 40 | 45 | 36 | 39*
Cn1ncc2c(Nc3cccc(Cl)c3)nc(Nc3cccc(Cl)c3)nc21 | -7 | 54* | 108* | 100* | 43 | 18 | 45*
COc1ccc(-c2sc3cc4c(cc3c2C#CC2(N)CCCCC2)OCO4)cc1 | · | 48* | -7 | · | 46 | 33 | 44*
CCc1cccc(C)c1NC(=O)CN1CCN(S(=O)(=O)c2ccc(C(C)(C)C)cc2)CC1 | -4 | 32 | · | 5 | 29 | 34 | ·

Screens from PubChem BioAssay.
